Data taken from PubChem BioAssay.
Active and inactive are the calls of the source.

Assays:
[1] = small molecules captured by biotinylated probe aFSTL3 – biochemical, small-molecule microarray, fluorescence 635/667, stem cell growth factor project, primary screen (AID 1064); settings: higher = more signal;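 further: measures binding of the biotinylated anti-FSTL3 antibody to printed compounds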
[2] = binders from COS7 lysate, DM2A8 probe, primary screen, torsin A project, cell lysate, small-molecule microarray, fluorescence 635/667 (AID 1065); settings: higher = more signal, COS7 lysate expressing mutant human TOR1A
[3] = small molecules captured by biotinylated probe aFGF2 – biochemical, small-molecule microarray, fluorescence 635/667, stem cell growth factor project, primary screen (AID 1067); settings: higher = more signal;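 further: measures binding of biotinylated aFGF2 protein to printed compounds on slides; z-score merges feature fluorescence and signal-to-noise across triplicate slides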
[4] = small molecules captured by biotinylated probe aFGF10 – biochemical, small-molecule microarray, fluorescence 635/667, stem cell growth factor project, primary screen (AID 1071); settings: higher = more signal;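 further: score merges 667 nm spot intensity and signal to noise from triplicate slides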
[5] = molecular target: Neurogenic locus notch homolog protein 2 (Homo sapiens) (UniProt Q04721); assay: small molecules binding Notch2 protein – biochemical, small-molecule microarray, 635 nm fluorescence, stem cell growth factors, primary screen (AID 1073); settings: higher = more signal
[6] = molecular target: Pro-neuregulin-1, membrane-bound isoform (Homo sapiens) (UniProt Q02297); assay: small molecules binding neuregulin-1 protein – biochemical, small-molecule microarray, fluorescence 635/667, psychiatric disease protein project, primary screen (AID 1075); settings: NRG1 binding, 635 nm fluorescence, higher = more signal;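 further: score combines 667 nm spot fluorescence with signal to noise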
[7] = tested on: Neuregulin-1 EGF-like domain; assay: small molecules binding NRG1 EGF domain – biochemical, small-molecule microarray, 635 nm fluorescence, primary screen (AID 1081); settings: higher = more signal;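 further: binding of the protein to compounds printed on small-molecule microarray slides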
[8] = FRG1 expression reporter modulators in myotubes – cell-based, C2C12 myotubes, firefly/Renilla luciferase, luminescence, FRG1 inhibition for FSHD, primary screen (AID 1084); settings: FRG1 promoter luciferase, higher = more signal, called active from +8 up or from −8 down
[9] = small molecules captured by biotinylated probe aFST – biochemical, small-molecule microarray, fluorescence 635/667, stem cell growth factor project, primary screen (AID 1086); settings: higher = more signal;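 further: score merges 667 nm fluorescence with signal-to-noise of each printed compound spot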
[10] = binders of probe aHhip on microarray, primary screen, stem cell growth factor project, biochemical, small-molecule microarray, fluorescence 635/667 (AID 1087); settings: higher = more signal;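 further: score merges spot fluorescence at 667nm with spot signal to noise ratio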
[11] = tested on: PRMT1 (protein arginine N-methyltransferase 1); assay: small molecules binding arginine methyltransferase PRMT1 – biochemical, small-molecule microarray, 635 nm fluorescence, primary screen (AID 1088); settings: higher = more signal;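 further: binding of Prmt1 protein to compounds spotted on small-molecule microarray slides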
[12] = growth effects on S. cerevisiae YJM789 – YJM789 clinical isolate, OD600, 24 h, basal, primary screen (AID 1089); settings: higher = more signal, called active from +8 up or from −8 down;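 further: growth of clinical yeast isolate S. cerevisiae YJM 789 seeded 1000 cells per well; test concentration not given here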
[13] = S. pombe growth modifiers, basal conditions – strain 972, OD600, 24 h, no modulator, primary screen (AID 1090);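 further: basal condition with compound alone and no growth modifier present; test concentration not given here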; settings: S. pombe 972 growth, higher = more signal, called active from +8 up or from −8 down
[14] = budding yeast growth modifiers under rapamycin – strain BY4716, OD600, 96 h, primary screen (AID 1091); further: test concentration not given here; settings: S. cerevisiae BY4716 + rapamycin, higher = more signal, called active from +8 up or from −8 down
[15] = molecular target: Torsin-1A-interacting protein 2 (Homo sapiens) (UniProt Q8NFQ8); assay: small molecules binding lysate-expressed LULL1 – cell lysate, human LULL1 lysate, 635/667 nm fluorescence, primary screen (AID 1092); settings: small-molecule microarray, hLULL1 lysate binding, 635 nm fluorescence; higher = more signal;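 further: probe is lysate of COS7 cells overexpressing human LULL1; score merges per-feature 667 nm fluorescence with signal-to-noise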
[16] = optical density change of DRC41 E. coli – strain DRC41, OD650, 24 h, E. coli filamentation project, primary screen (AID 1093);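 further: MC1000 strain lacking acrAB efflux and sulA so SOS filamentation is blocked; test concentration not given here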; settings: E. coli DRC41 growth, higher = more signal, called active from +8 up or from −8 down
[17] = probe aLefty2 binding to arrayed compounds – biochemical, biotinylated probe, 635/667 nm fluorescence, primary screen (AID 1094); settings: small-molecule microarray, higher = more signal;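 further: score merges spot fluorescence near 667 nm with spot signal-to-noise ratio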
[18] = tested on: Noggin (protein binding on small-molecule microarray); assay: small molecules binding Noggin protein – biochemical, 635/667 nm fluorescence, primary screen (AID 1095); settings: 635 nm fluorescence, higher = more signal;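 further: score merges 667 nm feature fluorescence with signal to noise over triplicate slides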
[19] = molecular target: Neurogenic locus notch homolog protein 3 (Homo sapiens) (UniProt Q9UM47); assay: small molecules binding NOTCH3 protein – biochemical, 635/667 nm fluorescence, primary screen (AID 1096); settings: small-molecule microarray, 635 nm fluorescence, higher = more signal
[20] = probe aEGFR binding to arrayed compounds – biochemical, biotinylated probe, 635/667 nm fluorescence, primary screen (AID 1097); settings: small-molecule microarray, higher = more signal;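 further: probe is a biotinylated anti-EGFR antibody binding compounds printed on slides; score combines fluorescence near 667 nm and signal to noise of each spot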

Pro-neuregulin-1, membrane-bound isoform (Homo sapiens), sequence (Q02297 whole entry, looked up, the tested form may be a part, canonical isoform): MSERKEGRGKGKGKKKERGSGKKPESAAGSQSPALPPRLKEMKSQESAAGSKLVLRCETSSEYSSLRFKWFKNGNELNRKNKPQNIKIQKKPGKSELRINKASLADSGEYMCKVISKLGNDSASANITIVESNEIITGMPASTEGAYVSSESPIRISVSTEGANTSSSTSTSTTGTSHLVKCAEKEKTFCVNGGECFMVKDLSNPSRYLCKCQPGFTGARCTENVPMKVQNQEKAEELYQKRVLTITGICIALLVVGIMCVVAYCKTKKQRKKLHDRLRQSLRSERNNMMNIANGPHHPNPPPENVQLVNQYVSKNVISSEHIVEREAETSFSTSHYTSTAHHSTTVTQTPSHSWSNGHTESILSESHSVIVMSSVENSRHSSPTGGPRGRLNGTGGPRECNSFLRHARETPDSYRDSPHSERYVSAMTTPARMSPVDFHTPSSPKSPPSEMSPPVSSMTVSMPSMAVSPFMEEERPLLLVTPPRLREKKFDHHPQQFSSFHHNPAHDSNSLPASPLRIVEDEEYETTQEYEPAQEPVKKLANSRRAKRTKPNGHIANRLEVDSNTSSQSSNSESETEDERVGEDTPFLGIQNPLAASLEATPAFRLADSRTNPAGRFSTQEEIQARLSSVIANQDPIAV
Neurogenic locus notch homolog protein 3 (Homo sapiens), sequence (Q9UM47 whole entry, looked up): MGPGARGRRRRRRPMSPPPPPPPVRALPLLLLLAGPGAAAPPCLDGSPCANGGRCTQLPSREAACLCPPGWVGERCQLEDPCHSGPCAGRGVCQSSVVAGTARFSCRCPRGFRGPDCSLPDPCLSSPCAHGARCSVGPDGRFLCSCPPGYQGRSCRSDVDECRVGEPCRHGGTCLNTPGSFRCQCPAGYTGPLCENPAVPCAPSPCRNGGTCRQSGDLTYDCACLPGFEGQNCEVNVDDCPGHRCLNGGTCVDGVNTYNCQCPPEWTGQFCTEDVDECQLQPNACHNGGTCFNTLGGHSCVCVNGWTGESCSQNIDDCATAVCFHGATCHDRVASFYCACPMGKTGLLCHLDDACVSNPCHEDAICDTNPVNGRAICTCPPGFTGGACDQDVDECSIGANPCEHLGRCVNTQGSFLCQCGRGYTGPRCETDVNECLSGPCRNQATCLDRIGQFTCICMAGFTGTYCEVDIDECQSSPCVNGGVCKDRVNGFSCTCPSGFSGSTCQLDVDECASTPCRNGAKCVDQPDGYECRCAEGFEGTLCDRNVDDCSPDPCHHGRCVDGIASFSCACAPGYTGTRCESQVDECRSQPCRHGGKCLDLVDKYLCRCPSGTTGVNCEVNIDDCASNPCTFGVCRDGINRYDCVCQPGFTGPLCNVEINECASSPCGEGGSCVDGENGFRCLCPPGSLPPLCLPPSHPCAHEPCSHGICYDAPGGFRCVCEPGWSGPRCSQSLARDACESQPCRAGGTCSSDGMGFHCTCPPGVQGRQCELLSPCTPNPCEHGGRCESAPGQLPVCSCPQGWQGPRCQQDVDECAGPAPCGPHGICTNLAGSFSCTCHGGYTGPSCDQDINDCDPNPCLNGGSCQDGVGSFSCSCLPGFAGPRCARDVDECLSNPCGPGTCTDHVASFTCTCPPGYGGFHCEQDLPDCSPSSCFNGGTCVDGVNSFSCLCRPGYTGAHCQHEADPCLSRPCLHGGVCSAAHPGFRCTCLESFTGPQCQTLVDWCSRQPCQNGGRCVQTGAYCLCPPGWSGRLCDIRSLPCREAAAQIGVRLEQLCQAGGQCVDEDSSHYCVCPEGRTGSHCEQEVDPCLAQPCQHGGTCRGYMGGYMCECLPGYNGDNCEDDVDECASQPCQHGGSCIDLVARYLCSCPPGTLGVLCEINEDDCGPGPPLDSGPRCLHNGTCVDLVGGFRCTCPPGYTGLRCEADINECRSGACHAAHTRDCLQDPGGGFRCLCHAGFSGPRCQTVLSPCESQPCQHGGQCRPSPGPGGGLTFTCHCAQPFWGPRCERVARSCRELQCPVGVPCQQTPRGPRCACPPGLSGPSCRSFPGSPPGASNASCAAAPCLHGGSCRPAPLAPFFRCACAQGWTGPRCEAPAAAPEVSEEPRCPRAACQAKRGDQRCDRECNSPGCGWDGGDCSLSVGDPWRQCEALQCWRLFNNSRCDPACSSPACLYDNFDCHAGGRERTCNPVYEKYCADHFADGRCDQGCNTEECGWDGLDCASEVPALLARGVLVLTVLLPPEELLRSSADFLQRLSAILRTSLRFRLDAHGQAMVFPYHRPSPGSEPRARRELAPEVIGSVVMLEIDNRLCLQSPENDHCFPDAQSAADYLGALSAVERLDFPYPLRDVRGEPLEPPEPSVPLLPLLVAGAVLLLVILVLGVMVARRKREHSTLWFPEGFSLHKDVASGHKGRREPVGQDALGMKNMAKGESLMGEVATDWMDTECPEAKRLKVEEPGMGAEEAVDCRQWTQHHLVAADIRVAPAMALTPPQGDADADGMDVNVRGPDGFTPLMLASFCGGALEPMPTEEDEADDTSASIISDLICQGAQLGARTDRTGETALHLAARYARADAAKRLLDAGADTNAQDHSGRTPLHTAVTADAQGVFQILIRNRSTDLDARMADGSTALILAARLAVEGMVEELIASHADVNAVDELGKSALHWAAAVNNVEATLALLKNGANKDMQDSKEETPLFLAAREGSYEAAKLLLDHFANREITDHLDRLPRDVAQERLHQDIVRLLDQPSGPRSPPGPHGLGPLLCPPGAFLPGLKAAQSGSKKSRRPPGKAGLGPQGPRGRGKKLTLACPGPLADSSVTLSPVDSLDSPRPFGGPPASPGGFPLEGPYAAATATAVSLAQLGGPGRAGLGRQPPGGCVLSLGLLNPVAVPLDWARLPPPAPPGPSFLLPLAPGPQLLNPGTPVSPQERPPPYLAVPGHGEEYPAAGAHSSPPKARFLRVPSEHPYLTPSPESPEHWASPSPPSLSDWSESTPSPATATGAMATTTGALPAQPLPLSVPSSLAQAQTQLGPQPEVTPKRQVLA
Torsin-1A-interacting protein 2 (Homo sapiens), sequence (Q8NFQ8 whole entry, looked up): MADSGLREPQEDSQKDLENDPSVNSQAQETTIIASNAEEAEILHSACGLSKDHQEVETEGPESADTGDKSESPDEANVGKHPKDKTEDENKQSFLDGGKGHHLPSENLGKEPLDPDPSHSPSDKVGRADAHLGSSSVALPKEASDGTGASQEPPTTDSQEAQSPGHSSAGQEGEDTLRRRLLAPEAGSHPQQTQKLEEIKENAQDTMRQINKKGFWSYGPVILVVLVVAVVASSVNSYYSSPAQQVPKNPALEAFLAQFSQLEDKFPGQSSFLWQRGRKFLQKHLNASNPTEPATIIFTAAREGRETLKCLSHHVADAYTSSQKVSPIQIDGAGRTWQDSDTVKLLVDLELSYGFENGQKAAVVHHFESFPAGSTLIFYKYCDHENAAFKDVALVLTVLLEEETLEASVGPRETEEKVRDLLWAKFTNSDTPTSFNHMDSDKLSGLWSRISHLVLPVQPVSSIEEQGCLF

Row | Compound | composite z-score [1] | composite z-score [2] | composite z-score [3] | composite z-score [4] | composite z-score [5] | composite z-score [6] | composite z-score [7] | z-score [8] | composite z-score [9] | composite z-score [10] | composite z-score [11] | z-score [12] | z-score [13] | z-score [14] | composite z-score [15] | z-score [16] | composite z-score [17] | composite z-score [18] | composite z-score [19] | composite z-score [20]
1 | COCCOC(=O)N1C(=O)[C@@]2(c3ccccc31)[C@H](c1ccc(OCCO)cc1)N1[C@H](c3ccccc3)[C@H](c3ccccc3)OC(=O)[C@H]1[C@@H]2C(=O)Nc1nc2ccccc2s1 | -0.436 | -0.504 | -0.0848 | 0.26 | 0.829 | 1.07 | 1.25 | -0.567 (inactive) | 0.439 | 0.154 | 1.45 | 0.405 (inactive) | 0.371 (inactive) | 2.33 (inactive) | 3.13 | 1.16 (inactive) | 0.0305 | 0.396 | 1.13 | -0.0039
2 | COc1ccc([Si](C)(C)[C@@H]2[C@@H](CCn3cc([C@H](O)c4ccccc4)nn3)O[C@]3(C(=O)N(Cc4ccc(N5CCOC5=O)cc4)c4ccccc43)[C@H]2C)cc1 | -0.28 | 0.882 | -0.0658 | 0.512 | 0.62 | 0.61 | 0.825 | 0.216 (inactive) | 0.137 | 0.0854 | 1.55 | -0.113 (inactive) | 0.984 (inactive) | 2.04 (inactive) | 0.995 | 1.87 (inactive) | 0.047 | 1.01 | 1.12 | 0.0711
3 | CCOC(=O)C[C@H]1[C@H](OC(=O)c2ccccc2-c2ccccc2)[C@@H](NC(=O)CC(C)C)c2cc(OCCCO)ccc2N1C(=O)c1ccc2ccccc2n1 | -0.469 | 0.257 | -0.0463 | 0.414 | 0.549 | -0.121 | 0.324 | 0.0832 (inactive) | 0.535 | 0.0274 | 0.0508 | -0.0014 (inactive) | -0.0812 (inactive) | 0.116 (inactive) | 1.19 | -0.64 (inactive) | -0.158 | 0.219 | -0.0063 | 0.0111
4 | CN1C2C=C(CCCO)C(C3C(=O)N(C(N)=O)C(=O)C32)C1c1cccs1 (stereo not given) | -0.153 | 0.104 | -0.116 | -1.63 | 0.127 | -0.317 | 0.165 | -0.194 (inactive) | 0.0118 | 0.303 | 0.613 | 1.06 (inactive) | 1.1 (inactive) | 0.689 (inactive) | 0.502 | 0.155 (inactive) | 0.89 | -0.23 | -0.658 | 0.976
5 | COC(=O)[C@@]1(Cc2ccc(OC)cc2)[C@H]2c3cc(C(=O)N(C)C)n(CCc4c[nH]c5ccc(O)cc45)c3C[C@H]2CN1C(=O)c1ccccc1 | 1.27 | -0.0234 | 0.147 | 1.04 | 1.69 | 1.91 | 1.25 | 1.5 (inactive) | 1.7 | 0.177 | 0.56 | 1.94 (inactive) | 0.466 (inactive) | 3.51 (inactive) | 3.36 | -0.765 (inactive) | 0.41 | -0.0794 | 1.02 | 0.102
6 | C=CC[C@@H](OC(=O)Nc1ccc(OC)cc1)c1ccc(OCCO)cc1 | 0.767 | -1.54 | -0.131 | -0.805 | -2.39 | -0.682 | 0.0481 | 5.78 (inactive) | -1.25 | 0.0722 | -0.424 | -0.348 (inactive) | -3.59 (inactive) | 0.126 (inactive) | -0.0818 | 0.743 (inactive) | -0.0304 | -0.929 | -0.801 | -0.338
7 | C=CCN1C(=O)[C@@]2(O[C@@H](CCO)[C@H]([Si](C)(C)c3ccc(OC)cc3)[C@H]2C)c2cc(N3C(=O)c4ccccc4Oc4ccccc43)ccc21 | -0.033 | 0.0892 | -0.0491 | 0.907 | 0.166 | 0.402 | 0.882 | -1.94 (inactive) | -0.204 | -0.261 | 0.0455 | 1.34 (inactive) | 0.237 (inactive) | 9.42 (active) | 1.65 | 2.15 (inactive) | -0.0665 | 0.514 | 0.612 | -0.135
